# From ChEMBL document CHEMBL3988442, “University of Dundee, Small-Polar-MMV Screening Library” (2021)
# Target: T1, Methionyl-tRNA synthetase, putative (Leishmania donovani (strain BPK282A1)) (UniProt E9BF75)
# T1 sequence (whole entry): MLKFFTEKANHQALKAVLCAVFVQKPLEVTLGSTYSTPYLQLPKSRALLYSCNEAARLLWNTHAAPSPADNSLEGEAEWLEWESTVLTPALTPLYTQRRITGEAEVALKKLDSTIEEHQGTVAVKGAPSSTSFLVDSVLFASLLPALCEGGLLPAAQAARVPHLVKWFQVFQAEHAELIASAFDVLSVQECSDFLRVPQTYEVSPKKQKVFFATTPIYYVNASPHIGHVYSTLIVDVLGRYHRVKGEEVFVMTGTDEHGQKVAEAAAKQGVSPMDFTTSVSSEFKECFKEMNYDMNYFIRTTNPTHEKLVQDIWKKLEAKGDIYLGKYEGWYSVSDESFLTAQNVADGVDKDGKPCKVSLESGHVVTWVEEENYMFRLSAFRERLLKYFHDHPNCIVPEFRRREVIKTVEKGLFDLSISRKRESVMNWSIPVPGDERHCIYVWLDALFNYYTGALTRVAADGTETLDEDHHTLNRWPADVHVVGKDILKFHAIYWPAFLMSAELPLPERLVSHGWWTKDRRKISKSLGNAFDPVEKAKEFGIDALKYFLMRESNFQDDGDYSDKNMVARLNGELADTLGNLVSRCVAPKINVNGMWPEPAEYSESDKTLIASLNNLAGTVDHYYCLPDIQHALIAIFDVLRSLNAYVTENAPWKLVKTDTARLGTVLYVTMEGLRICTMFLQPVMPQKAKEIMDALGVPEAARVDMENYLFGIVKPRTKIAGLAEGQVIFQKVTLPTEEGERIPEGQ
# Test: Leishmania donovani Methionine tRNA synthetase (LdMetRS):v7. Dose response assay
# Format: functional
# Design: conc 80 nM, time 150 minutes
smiles,measurement,setting,value
Cn1ncc2c(NCCc3nnn[nH]3)nc(Nc3ccc(F)c(F)c3)nc21,PXC50,"BOTTOM 6.583334695, HILLSLOPE 0.991501174, MAX_EFFECT 88.67924528, TOP 94.6320251",5.11
same,PXC50,"BOTTOM -5.664940327, HILLSLOPE 0.831663104, MAX_EFFECT 86.00508906, TOP 96.34066377",5.16
same,PXC50,"BOTTOM -7.167085921, HILLSLOPE 0.718342131, MAX_EFFECT 85.0877193, TOP 100.1570552",5.14
OCCNc1nc(Nc2cccc(C(F)(F)F)c2)nc2ccsc12,PXC50,MAX_EFFECT 27.65957447,< 4
same,PXC50,MAX_EFFECT 37.44493392,< 4
same,PXC50,MAX_EFFECT 44.00826446,< 4
Cc1nc(N[C@@H](Cc2ccccc2)C(=O)O)c2c3c(sc2n1)CCCC3,PXC50,MAX_EFFECT 23.48484848,< 4
same,PXC50,MAX_EFFECT 27.55102041,< 4
OCc1ccncc1NCc1cnc(-c2ccccn2)s1,PXC50,MAX_EFFECT 2.34741784,< 4
same,PXC50,MAX_EFFECT 7.222222222,< 4
CC(C)CCNc1nnc(C(C)C)s1,PXC50,MAX_EFFECT 4.081632653,< 4
same,PXC50,MAX_EFFECT 6.479859895,< 4
same,PXC50,MAX_EFFECT 7.971014493,< 4
Cn1ncc2c(NCCS(C)(=O)=O)nc(Nc3ccc(F)c(F)c3)nc21,PXC50,MAX_EFFECT 19.95249406,< 4
same,PXC50,MAX_EFFECT 30.90128755,< 4
same,PXC50,MAX_EFFECT 33.0754352,< 4
OCCN1CCC(F)(F)C2(CCN(c3cnccn3)C2)C1 (stereo not drawn),PXC50,MAX_EFFECT 3.174603175,< 4
same,PXC50,MAX_EFFECT 14.57943925,< 4
Nc1cc(C(=O)O)c(Cl)cc1Cl,PXC50,MAX_EFFECT 6.695464363,< 3
same,PXC50,MAX_EFFECT 9.69581749,< 3
NCC1CC1c1ccc(Cl)cc1Cl (stereo not drawn),PXC50,"BOTTOM -0.51010351, HILLSLOPE 1.132508714, MAX_EFFECT 55.5075594, TOP 100.0",3.07
same,PXC50,MAX_EFFECT 48.09885932,< 3
CC(C)C[C@H](N)COc1ccccc1-c1ccccn1,PXC50,MAX_EFFECT 10.44776119,< 4
same,PXC50,MAX_EFFECT 11.38716356,< 4
CN(C)c1nc(Nc2ccc(F)c(F)c2)nc2c1cnn2C,PXC50,"BOTTOM 0.0, HILLSLOPE 0.943271721, MAX_EFFECT 54.1567696, TOP 49.71942024",6.12
same,PXC50,"BOTTOM 0.0, HILLSLOPE 1.040792015, MAX_EFFECT 59.65665236, TOP 50.11386445",6.1
same,PXC50,"BOTTOM 0.0, HILLSLOPE 1.064354186, MAX_EFFECT 50.0967118, TOP 49.52260288",6.2
Cc1sc2nc(CN3CCOCC3)nc(NC3CCS(=O)(=O)C3)c2c1C (stereo not drawn),PXC50,MAX_EFFECT 9.625668449,< 4
same,PXC50,MAX_EFFECT 10.38251366,< 4
CCC(C)NC(=O)c1ccc(-c2ccco2)[nH]c1=O (stereo not drawn),PXC50,MAX_EFFECT 4.72854641,< 4
same,PXC50,MAX_EFFECT 5.442176871,< 4
same,PXC50,MAX_EFFECT 7.971014493,< 4
Cn1ncc2c(NC3CCCCC3O)nc(Nc3ccc(F)c(F)c3)nc21 (stereo not drawn),PXC50,"BOTTOM -1.097292769, HILLSLOPE 1.183920675, MAX_EFFECT 57.48218527, TOP 58.96974935",5.31
same,PXC50,"BOTTOM -1.326166196, HILLSLOPE 1.398612708, MAX_EFFECT 60.37735849, TOP 61.95804926",5.4
same,PXC50,"BOTTOM -2.072986449, HILLSLOPE 1.170002512, MAX_EFFECT 60.08583691, TOP 62.14142479",5.35
Cc1sc2nc(-c3cccs3)nc(N(C)CC(=O)NC3CC3)c2c1C,PXC50,MAX_EFFECT 6.361323155,< 4
same,PXC50,MAX_EFFECT 7.808564232,< 4
CCNc1nc(Nc2ccc(F)c(F)c2)nc2c1cnn2C,PXC50,"BOTTOM 1.995747486, HILLSLOPE 0.878307732, MAX_EFFECT 82.01754386, TOP 90.74385953",5.04
same,PXC50,"BOTTOM -0.278671712, HILLSLOPE 0.874738485, MAX_EFFECT 76.33587786, TOP 84.21903162",5.21
same,PXC50,"BOTTOM -9.286701073, HILLSLOPE 0.734415983, MAX_EFFECT 80.15414258, TOP 112.1235893",4.93
CNC(=O)CN(C)c1nc(-c2cccs2)nc2sc(C)c(C)c12,PXC50,MAX_EFFECT 6.801007557,< 4
same,PXC50,MAX_EFFECT 6.870229008,< 4
OCCNc1nc(Nc2cccc(OC(F)(F)F)c2)nc2ccsc12,PXC50,"BOTTOM -3.252318024, HILLSLOPE 0.711277169, MAX_EFFECT 57.23140496, TOP 100.0",4.23
same,PXC50,MAX_EFFECT 49.7098646,< 4
same,PXC50,MAX_EFFECT 49.77973568,< 4
O=C1NCCCC12CCN(c1nc3c(c(C(F)(F)F)n1)CCCC3)C2 (stereo not drawn),PXC50,MAX_EFFECT 4.081632653,< 4
same,PXC50,MAX_EFFECT 6.313131313,< 4
Cn1ncc2c(NCC3CCOC3)nc(Nc3ccc(F)c(F)c3)nc21 (stereo not drawn),PXC50,"BOTTOM 0.0, HILLSLOPE 0.829006149, MAX_EFFECT 88.54961832, TOP 100.0",4.89
same,PXC50,"BOTTOM 5.170404417, HILLSLOPE 0.914601234, MAX_EFFECT 86.40350877, TOP 102.339634",4.72
same,PXC50,"BOTTOM -0.903989981, HILLSLOPE 0.887117975, MAX_EFFECT 86.41509434, TOP 97.82602818",4.97
NC(=O)c1cccnc1Nc1cccc(C(F)(F)F)c1,PXC50,MAX_EFFECT 7.210626186,< 4
same,PXC50,MAX_EFFECT 13.42975207,< 4
same,PXC50,MAX_EFFECT 16.74008811,< 4
OCCCNc1nccc(Nc2cccc(F)c2)n1,PXC50,MAX_EFFECT 2.056074766,< 4
same,PXC50,MAX_EFFECT 11.40142518,< 4
same,PXC50,MAX_EFFECT 18.45493562,< 4
CN(CCN)c1nc(Nc2ccc(F)c(F)c2)nc2c1cnn2C,PXC50,"BOTTOM 2.133170856, HILLSLOPE 1.093077372, MAX_EFFECT 77.62557078, TOP 100.0",4.41
same,PXC50,"BOTTOM 3.57857286, HILLSLOPE 1.096477566, MAX_EFFECT 74.90566038, TOP 102.700119",4.36
same,PXC50,"BOTTOM 5.354463627, HILLSLOPE 0.967320352, MAX_EFFECT 79.31688805, TOP 100.0",4.54
COCCNc1cc(-c2ccccc2CCN)c2cc[nH]c2n1,PXC50,"BOTTOM -0.0153, HILLSLOPE 1.167622452, MAX_EFFECT 63.88888889, TOP 100.0",4.2
same,PXC50,MAX_EFFECT 46.30872483,< 4
same,PXC50,MAX_EFFECT 46.96707106,< 4
Cc1cnn(CC2CN(Cc3nc(C)c4ccccc4n3)CCO2)c1 (stereo not drawn),PXC50,MAX_EFFECT 29.53020134,< 4
same,PXC50,MAX_EFFECT 39.58333333,< 4
same,PXC50,MAX_EFFECT 44.19410745,< 4
Cn1ncc2c(NC3CCOCC3)nc(Nc3ccc(F)c(F)c3)nc21,PXC50,"BOTTOM 5.374646893, HILLSLOPE 1.78968519, MAX_EFFECT 52.27272727, TOP 55.59803221",4.65
same,PXC50,"BOTTOM 9.100238565, HILLSLOPE 1.237667708, MAX_EFFECT 69.82591876, TOP 73.93326352",5.4
same,PXC50,MAX_EFFECT 40.52863436,< 4
